# Read-outs that look alike come from different tables or passages of the source.
# Legend:
# [1] = system: STK16; settings: concentration: 1 μM, replicates: in singlicate; n = 1
# [2] = system: STK33; settings: concentration: 1 μM, replicates: in singlicate; n = 1
# [3] = system: STK35; settings: concentration: 1 μM, replicates: in singlicate; n = 1
# [4] = system: STK36; settings: concentration: 1 μM, replicates: in singlicate; n = 1
# [5] = system: STK39; settings: concentration: 1 μM, replicates: in singlicate; n = 1
# [6] = system: SYK; settings: concentration: 1 μM, replicates: in singlicate; n = 1
# [7] = system: SgK110; settings: concentration: 1 μM, replicates: in singlicate; n = 1
# [8] = system: T1, TAK1; settings: concentration: 1 μM, replicates: in singlicate; n = 1
# T1 construct: gene MAP3K7
# [9] = system: TAOK1; settings: concentration: 1 μM, replicates: in singlicate; n = 1
# [10] = system: TAOK2; settings: concentration: 1 μM, replicates: in singlicate; n = 1
# [11] = system: TAOK3; settings: concentration: 1 μM, replicates: in singlicate; n = 1
# [12] = system: TBK1; settings: concentration: 1 μM, replicates: in singlicate; n = 1
# [13] = system: TEC; settings: concentration: 1 μM, replicates: in singlicate; n = 1
# [14] = system: TESK1; settings: concentration: 1 μM, replicates: in singlicate; n = 1
# [15] = system: TGFBR1; settings: n = 1
# [16] = system: TGFBR2; settings: concentration: 1 μM, replicates: in singlicate; n = 1
# [17] = system: TIE1; settings: concentration: 1 μM, replicates: in singlicate; n = 1
# [18] = system: T2, TIE2; settings: concentration: 1 μM, replicates: in singlicate; n = 1
# T2 construct: gene TEK
# [19] = system: TLK1; settings: concentration: 1 μM, replicates: in singlicate; n = 1
# [20] = system: TLK2; settings: concentration: 1 μM, replicates: in singlicate; n = 1
# [21] = concentration: 1 μM, replicates: in singlicate
# 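Further: KINOMEscan kinase panel screen.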
structure (smiles),measurement,setting,value
CC(C)(C)c1ccc(C(=O)Nc2cn3cc(-c4cccnc4)ccc3n2)cc1,%Inh,[1],27%
same,%Inh,[2],6%
same,%Inh,[3],0%
same,%Inh,[4],4%
same,%Inh,[5],0%
same,%Inh,[6],0%
same,%Inh,[7],0%
same,%Inh,[8],11%
same,%Inh,[9],0%
same,%Inh,[10],2%
same,%Inh,[11],0%
same,%Inh,[12],40%
same,%Inh,[13],10%
same,%Inh,[14],4%
same,%Inh,[15]; [21],1%
same,%Inh,[16],7%
same,%Inh,[17],4%
same,%Inh,[18],27%
same,%Inh,[19],46%
same,%Inh,[20],5%
Cc1cccc(-c2nc(Nc3cccc(C(N)=O)c3)c3ccccc3n2)n1 [GW876019],%Inh,[1],0%
same,%Inh,[2],29%
same,%Inh,[3],0%
same,%Inh,[4],0%
same,%Inh,[5],0%
same,%Inh,[6],14%
same,%Inh,[7],41%
same,%Inh,[8],0%
same,%Inh,[9],0%
same,%Inh,[10],30%
same,%Inh,[11],0%
same,%Inh,[12],40%
same,%Inh,[13],2%
same,%Inh,[14],0%
same,%Inh,[16],15%
same,%Inh,[17],0%
same,%Inh,[18],41%
same,%Inh,[19],0%
same,%Inh,[20],4%
Cc1cccc(-c2nc(C)cc(Nc3ccncc3)n2)n1 [GSK257997],%Inh,[1],2%
same,%Inh,[2],0%
same,%Inh,[3],0%
same,%Inh,[4],0%
same,%Inh,[5],0%
same,%Inh,[6],34%
same,%Inh,[7],0%
same,%Inh,[8],24%
same,%Inh,[9],0%
same,%Inh,[10],0%
same,%Inh,[11],0%
same,%Inh,[12],15%
same,%Inh,[13],0%
same,%Inh,[14],15%
same,%Inh,[15]; 1 µM,100%
same,%Inh,[16],4%
same,%Inh,[17],0%
same,%Inh,[18],8%
same,%Inh,[19],8%
same,%Inh,[20],0%
Cc1cccc(-c2nc(Nc3ccc4[nH]ncc4c3)c3ccccc3n2)n1 [GW857175],%Inh,[1],17%
same,%Inh,[2],0%
same,%Inh,[3],0%
same,%Inh,[4],15%
same,%Inh,[5],14%
same,%Inh,[6],5%
same,%Inh,[7],0%
same,%Inh,[8],0%
same,%Inh,[9],33%
same,%Inh,[10],9%
same,%Inh,[11],19%
same,%Inh,[12],35%
same,%Inh,[13],3%
same,%Inh,[14],5%
same,%Inh,[16],0%
same,%Inh,[17],17%
same,%Inh,[18],49%
same,%Inh,[19],23%
same,%Inh,[20],0%
C[C@@H]1CCCCN1c1cc(-c2ccc3c(N)n[nH]c3c2)nc(N)n1 [GSK2258759],%Inh,[1],19%
same,%Inh,[2],0%
same,%Inh,[3],0%
same,%Inh,[4],0%
same,%Inh,[5],0%
same,%Inh,[6],10%
same,%Inh,[7],0%
same,%Inh,[8],0%
same,%Inh,[9],0%
same,%Inh,[10],0%
same,%Inh,[11],0%
same,%Inh,[12],24%
same,%Inh,[13],0%
same,%Inh,[14],0%
same,%Inh,[16],0%
same,%Inh,[17],0%
same,%Inh,[18],0%
same,%Inh,[19],23%
same,%Inh,[20],4%
Cc1ccc(-c2cc(-c3c[nH]nc3-c3ccccn3)ccn2)cc1 [GW684088],%Inh,[1],28%
same,%Inh,[2],0%
same,%Inh,[3],0%
same,%Inh,[4],23%
same,%Inh,[5],0%
same,%Inh,[6],21%
same,%Inh,[7],2%
same,%Inh,[8],15%
same,%Inh,[9],0%
same,%Inh,[10],0%
same,%Inh,[11],0%
same,%Inh,[12],26%
same,%Inh,[13],0%
same,%Inh,[14],0%
same,%Inh,[15]; 1 µM,89%
same,%Inh,[16],77%
same,%Inh,[17],0%
same,%Inh,[18],13%
same,%Inh,[19],24%
same,%Inh,[20],10%
Clc1cc(Cl)cc(Nc2ccnc(Nc3cc(Cl)cc(Cl)c3)n2)c1 [GSK175726],%Inh,[1],24%
same,%Inh,[2],0%
same,%Inh,[3],0%
same,%Inh,[4],39%
same,%Inh,[5],2%
same,%Inh,[6],12%
same,%Inh,[7],0%
same,%Inh,[8],18%
same,%Inh,[9],44%
same,%Inh,[10],6%
same,%Inh,[11],0%
same,%Inh,[12],28%
same,%Inh,[13],0%
same,%Inh,[14],20%
same,%Inh,[15]; [21],0%
same,%Inh,[16],7%
same,%Inh,[17],0%
same,%Inh,[18],0%
same,%Inh,[19],25%
same,%Inh,[20],3%
Cn1ccc2ncnc(Oc3ccc(NC(=O)Nc4ccccc4)cc3)c21,%Inh,[1],9%
same,%Inh,[2],17%
same,%Inh,[3],17%
same,%Inh,[4],0%
same,%Inh,[5],0%
same,%Inh,[6],12%
same,%Inh,[7],2%
same,%Inh,[8],4%
same,%Inh,[9],0%
same,%Inh,[10],0%
same,%Inh,[11],0%
same,%Inh,[12],30%
same,%Inh,[13],0%
same,%Inh,[14],1%
same,%Inh,[15]; [21],0%
same,%Inh,[16],0%
same,%Inh,[17],0%
same,%Inh,[18],0%
same,%Inh,[19],2%
same,%Inh,[20],0%
O=C(Nc1n[nH]c2nc(-c3nccs3)c(Br)cc12)C1CC1 [SB-742251],%Inh,[1],61%
same,%Inh,[2],0%
same,%Inh,[3],0%
same,%Inh,[4],1%
same,%Inh,[5],21%
same,%Inh,[6],0%
same,%Inh,[7],4%
same,%Inh,[8],0%
same,%Inh,[9],0%
same,%Inh,[10],0%
same,%Inh,[11],0%
same,%Inh,[12],0%
same,%Inh,[13],14%
same,%Inh,[14],36%
same,%Inh,[15]; [21],15%
same,%Inh,[16],0%
same,%Inh,[17],0%
same,%Inh,[18],8%
same,%Inh,[19],0%
same,%Inh,[20],0%
O=C(Nc1ccc2c(c1)OCO2)NC1CCN(c2ccnc(Nc3ccc(F)cc3)n2)C1 (stereo not shown) [GSK1379724],%Inh,[1],30%
same,%Inh,[2],0%
same,%Inh,[3],0%
same,%Inh,[4],0%
same,%Inh,[5],10%
same,%Inh,[6],16%
same,%Inh,[7],14%
same,%Inh,[8],0%
same,%Inh,[9],0%
same,%Inh,[10],0%
same,%Inh,[11],0%
same,%Inh,[12],0%
same,%Inh,[13],7%
same,%Inh,[14],32%
same,%Inh,[15]; [21],28%
same,%Inh,[16],0%
same,%Inh,[17],0%
same,%Inh,[18],0%
same,%Inh,[19],0%
same,%Inh,[20],0%
COc1cc(Nc2nccc(N3CCC(NC(=O)Nc4cc(C)ccc4C)C3)n2)cc(OC)c1OC (stereo not shown) [GSK1379762],%Inh,[1],57%
same,%Inh,[2],3%
same,%Inh,[3],3%
same,%Inh,[4],0%
same,%Inh,[5],16%
same,%Inh,[6],0%
same,%Inh,[7],0%
same,%Inh,[8],0%
same,%Inh,[9],0%
same,%Inh,[10],0%
same,%Inh,[11],0%
same,%Inh,[12],18%
same,%Inh,[13],14%
same,%Inh,[14],0%
same,%Inh,[15]; [21],8%
same,%Inh,[16],0%
same,%Inh,[17],49%
same,%Inh,[18],2%
same,%Inh,[19],0%
same,%Inh,[20],0%

# From publication PMC5540273 (PLoS ONE, 2017)
